{"source": "ChEMBL document CHEMBL3988442", "about": "“University of Dundee, Small-Polar-MMV Screening Library” (2021)", "note": "The whole screen tested about 48,000 compounds, of which about 13,000 (27%) showed an effect of 50% or more. The list shows a part of the results."}
{"system": "Wolbachia pipientis", "experiment": "Anti-Wolbachia Cell-Based Screen", "type": "functional", "parameters": "scale not given: in the data most compounds retested in dose-response had high values", "details": "5 µM", "units": {"Percent Effect": "%"}}
{"smiles": "Cc1nnc(CCNC(=O)C2CC(=O)N(C(C)(C)C)C2)s1", "note": "(stereo unspecified)", "Percent Effect": -24.96}
{"smiles": "CO[C@@H]1CCN(C2CCOCC2)C[C@@H]1Cc1ccccc1.O=C(O)C(F)(F)F", "Percent Effect": -11.13}
{"smiles": "COC(=O)C(NC(=O)c1ccco1)c1cc(F)ccc1F", "note": "(stereo unspecified)", "Percent Effect": -3.431}
{"smiles": "O=C(CC1CCc2ccccc21)NC1(C(=O)O)CCCC1", "note": "(stereo unspecified)", "Percent Effect": 9.016}
{"smiles": "O=C(NC[C@H]1CC[C@H](c2nnc(-c3cccnc3)o2)CC1)C1CC1", "Percent Effect": 169.2}
{"smiles": "Cc1ccc(S(=O)(=O)N2CC[C@@H]3C[C@H](NC(=O)c4[nH]ncc4Br)[C@@H]32)cc1", "Percent Effect": 95.45}
{"smiles": "COCCN1CCN(CC(=O)NC2(C#N)CCCC2)CC1C", "note": "(stereo unspecified)", "Percent Effect": 16.28}
{"smiles": "Cc1nc(CNCC2CCCN2c2cccnn2)cs1", "note": "(stereo unspecified)", "Percent Effect": -2.276}
{"smiles": "O=C(O)COc1ccc(CN2CCCC(CCc3ccccc3)C2)cc1", "note": "(stereo unspecified)", "Percent Effect": 98.9}
{"smiles": "CN1CCN(C(=O)c2cn(-c3ccc(C(F)(F)F)cn3)nn2)CC1", "Percent Effect": -7.593}
{"smiles": "CC(C)(C)N1CC(C(=O)NCc2cn3cccnc3n2)CC1=O", "note": "(stereo unspecified)", "Percent Effect": -9.989}
{"smiles": "COCC(=O)N1CCc2c(nnn2C)C1COCCN1CCCC1.O=C(O)C(F)(F)F", "note": "(stereo unspecified)", "Percent Effect": -0.9958}
{"smiles": "COC1CCN(C(=O)c2ccccc2NCc2cccnc2)CC1", "Percent Effect": 112.6}
{"smiles": "Cl.NCC1CCCCN1C(=O)Cc1cccc(Br)c1", "note": "(stereo unspecified)", "Percent Effect": -8.019}
{"smiles": "CCC(=O)N1CCC(c2ncncc2C)CC1", "Percent Effect": 105.8}
{"smiles": "COc1cccc(OCC2CCCN(C(=O)c3cnn(C)c3)C2)c1", "note": "(stereo unspecified)", "Percent Effect": -49.1}
{"smiles": "CN(C)c1cc2c(nn1)CCN(C(=O)c1cc3c(s1)CCOC3)C2", "Percent Effect": -8.36}
{"smiles": "c1ccc(O[C@H]2COCCN(Cc3cccc4c3OCO4)C2)cc1", "Percent Effect": -7.306}
{"smiles": "Cc1cccc(CN2CCOC(C)(C(=O)N3CCOCC3)C2)n1", "note": "(stereo unspecified)", "Percent Effect": 111.3}
{"smiles": "O=C(Nc1cccn(CC(F)(F)F)c1=O)c1ccc(F)cc1", "Percent Effect": 7.272}
{"smiles": "COc1ccc(-c2cnc(N)nc2C2CCCNC2)cc1.Cl", "note": "(stereo unspecified)", "Percent Effect": 80.9}
{"smiles": "CCc1nccn1CCNC1CCN(c2nc3ccc(Cl)cc3s2)CC1", "Percent Effect": -30.49}
{"smiles": "CC(C)n1cccc1C(=O)N1CC[C@@H](NC(=O)c2ccccn2)[C@H](O)C1", "Percent Effect": 9.129}
{"smiles": "N#Cc1cccc(S(=O)(=O)NC2CCN(Cc3ccccc3)C2=O)c1", "note": "(stereo unspecified)", "Percent Effect": -3.444}
{"smiles": "COc1ccc(F)cc1CN1CCC(O)(CN2CCCCC2)C1", "note": "(stereo unspecified)", "Percent Effect": 8.228}
{"smiles": "CNC(=O)[C@@H]1C[C@H]2CN(C(=O)c3ccco3)C[C@H]2N1C.O=C(O)C(F)(F)F", "Percent Effect": -16.64}
{"smiles": "CCN(CC)S(=O)(=O)CCNC(=O)c1cc2cccc(F)c2o1", "Percent Effect": -15.07}
{"smiles": "CN(C)CCN1C(=O)CCCC12CCCN(C(=O)c1cc[nH]n1)C2.O=C(O)C(F)(F)F", "note": "(stereo unspecified)", "Percent Effect": 101.5}
{"smiles": "Cn1nc(C2CCCN(C(=O)CO)C2)cc1O", "note": "(stereo unspecified)", "Percent Effect": -7.33}
{"smiles": "Cc1cnn(CC2CN(Cc3nc(C4CC4)no3)CCO2)c1", "note": "(stereo unspecified)", "Percent Effect": 115.6}
{"smiles": "CS(=O)(=O)N1CCOCC12CCN(c1nncs1)CC2", "Percent Effect": 4.354}
{"smiles": "O=C(Cc1cccs1)N1Cc2nc(CN3CCCC3)oc2C1", "Percent Effect": 101.2}
{"smiles": "CN(CCN1CCCCCC1)C(=O)c1c(O)cccc1O", "Percent Effect": -5.64}
{"smiles": "CCN1CC(C(=O)N2CCc3cc(C(=O)N(C)C)n(C)c3C2)CCC1=O", "note": "(stereo unspecified)", "Percent Effect": 22.54}
{"smiles": "Cc1cc(NC(=O)CN2CCCC2c2noc(C3CC3)n2)no1", "note": "(stereo unspecified)", "Percent Effect": 3.572}
{"smiles": "O=C1NCC(CN2CCc3onc(-c4ccc(C(F)(F)F)cc4)c3C2)O1", "note": "(stereo unspecified)", "Percent Effect": 4.598}
{"smiles": "CCN(Cc1noc(C(C)C)n1)Cc1ccc(C#N)cc1F", "Percent Effect": 13.78}
{"smiles": "CCOc1ccc(CC(CNC(=O)c2ccoc2C)C(N)=O)cc1", "note": "(stereo unspecified)", "Percent Effect": -14.81}
{"smiles": "Cc1noc([C@H]2C[C@H]3OCC[C@H]3N(C3CCC3)C2)n1.O=C(O)C(F)(F)F", "Percent Effect": 110.4}
{"smiles": "CC1CCC(NS(=O)(=O)CC(=O)Nc2ccccc2N2CCCC2)CC1", "note": "(stereo unspecified)", "Percent Effect": 3.293}
{"smiles": "CCn1cnnc1C1CCN(C(=O)c2ccc(C(=O)OC)s2)CC1", "Percent Effect": -1.592}
{"smiles": "O=C(CCCNC(=O)NCC1CCCO1)Nc1ccc(Cl)cc1", "note": "(stereo unspecified)", "Percent Effect": 100.3}
{"smiles": "Cc1ccc(N2CCCc3sc(C(=O)NCc4ccc(C)o4)nc32)nn1", "Percent Effect": -0.9915}
{"smiles": "Cc1c(CCC(=O)N2CCCC2c2ccnc(N(C)C)c2)cnn1C", "note": "(stereo unspecified)", "Percent Effect": 100.7}
{"smiles": "COCCn1c(=O)n(Cc2ccccc2C)c2cc(C(=O)O)ccc21", "Percent Effect": -8.391}
{"smiles": "COc1ccc(O[C@H]2COCCN(C(=O)c3ccno3)C2)cc1", "Percent Effect": -10.22}
{"smiles": "CCc1nc(C2CCCN(C(=O)c3cn(C)nc3C)C2)no1", "note": "(stereo unspecified)", "Percent Effect": -1.661}
{"smiles": "COc1ccc(Cl)cc1C(=O)N1CCOC2(CNCCOC2)C1", "note": "(stereo unspecified)", "Percent Effect": -14.44}
{"smiles": "Cc1c(C(N)=O)sc2nc(C(F)(F)F)ccc12", "Percent Effect": -3.926}
{"smiles": "Cc1cn2c(n1)C(CNCc1ccc(C)s1)CCC2", "note": "(stereo unspecified)", "Percent Effect": 5.575}
{"smiles": "CS(=O)(=O)Nc1ccc(CNC(=O)CN2CCc3ccccc32)cc1", "Percent Effect": 8.101}
{"smiles": "Cc1ccccc1C(=O)N1CC[C@@H](N2CCC(O)CC2)[C@H](O)C1", "Percent Effect": 2.362}
{"smiles": "CN(C)CCN(C)S(=O)(=O)CC1CCOCC1", "Percent Effect": 3.137}
{"smiles": "O=C(NCCn1ccnc1)c1cccc(Br)c1", "Percent Effect": 8.46}
{"smiles": "Cn1cc(C(=O)Nc2ccc3c(c2)CN(C(=O)c2ccco2)CC3)nn1", "Percent Effect": 12.57}
{"smiles": "CC(=O)N1CCCC(c2ccnc(Nc3cnccn3)n2)C1", "note": "(stereo unspecified)", "Percent Effect": 113.3}
{"smiles": "Cc1cnn(CC2CCCN2C(=O)CCc2c(C)noc2C)c1", "note": "(stereo unspecified)", "Percent Effect": 111.6}
{"smiles": "CCOc1ccc(CN2CCN(C(=O)c3ccc(C)n3C)CC2)cc1", "Percent Effect": 6.046}
{"smiles": "CNC(=O)CCNC(=O)c1cccc(Cn2nc(C)cc2C)c1", "Percent Effect": -10.69}
{"smiles": "CC(=O)NC1CCN(c2cc(C3CCNCC3)nc(C)n2)C1", "note": "(stereo unspecified)", "Percent Effect": -6.629}
{"smiles": "Cc1cccc(-c2noc(CN3CCc4nn(C)c(=O)cc4C3)n2)c1", "Percent Effect": -3.74}
{"smiles": "CC(C)CNC[C@H]1O[C@H](Cc2cc(-c3ccccn3)on2)CC[C@@H]1O", "Percent Effect": -6.166}
{"smiles": "CSc1ccccc1C(=O)N(C)C1CCCN(CCc2ccccc2)C1", "note": "(stereo unspecified)", "Percent Effect": -4.554}
{"smiles": "NC(=O)c1cc(C2CCCN(C(=O)CCc3ccsc3)C2)n[nH]1", "note": "(stereo unspecified)", "Percent Effect": -0.264}
{"smiles": "CC(C)N1CC2(CCCN(Cc3noc(C4CCCC4)n3)C2)CCC1=O", "note": "(stereo unspecified)", "Percent Effect": 0.7717}
{"smiles": "COC(=O)C(NC(=O)C1CCC1)c1cc(F)ccc1F", "note": "(stereo unspecified)", "Percent Effect": 101.8}
